This note sets out measurements from article PMC5540273 (PLoS ONE, 2017).

SMILES strings stand for the structures.

Settings in all cases: concentration: 1 μM, replicates: in singlicate; n = 1
The test system of experiment [1] is TYK2(JH2domain-pseudokinase).
Experiment [2] has as its system TYRO3.
Experiment [3] deals with ULK1.
In experiment [4] the test system is ULK2.
Experiment [5] concerns ULK3.
Experiment [6] relates to T1, VEGFR2.
T1 construct: gene KDR

In experiment [7] the test system is T2, VPS34.
T2 construct: gene PIK3C3

Experiment [8] relates to VRK2.
Experiment [9] concerns WEE1.
For experiment [10], the system named is WEE2.
The test system of experiment [11] is WNK1.
Experiment [12] deals with WNK2.
In experiment [13] the test system is WNK3.
The subject of experiment [14] is WNK4.
Experiment [15] relates to T3, YANK1.
T3 construct: gene STK32A

The subject of experiment [16] is T4, YANK2.
T4 construct: gene STK32B

Experiment [17] has as its system T5, YANK3.
T5 construct: gene STK32C

Experiment [18] concerns T6, YES.
T6 construct: gene YES1

In experiment [19] the test system is T7, YSK1.
T7 construct: gene STK25

Experiment [20] concerns T8, YSK4.
T8 construct: gene MAP3K19
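Note: KINOMEscan kinase panel screen.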

For `O=C(O)C(F)(F)F.O=c1[nH]ccc2nc(N[C@@H]3CCNC3)nc(Nc3ccc4c(c3)S(=O)(=O)CC4)c12` [GSK2181306], the “%Inh” value was 57% in experiment [1]; 2% in experiment [2]; 99.9% in experiment [3]; 99.5% in experiment [4]; 98.6% in [5]; 36% in experiment [6]. The “%Inh” value is 88% in experiment [7]; 89% in experiment [8]; 18% in [9]; 0% in experiment [10]; 0% in [11]; 29% in experiment [12]. Moreover, the “%Inh” value in [13] is 0%; in experiment [14] it was 0%; in [15] it was 70%; in experiment [16] it was 0%; in experiment [17], 8%; in experiment [18], 20%. The “%Inh” value in experiment [19] came out at 97.4%; in experiment [20], 99.7%.

`CC(C)c1nc(-c2cccc(NS(=O)(=O)c3c(F)cccc3F)c2)c(-c2ccnc(Nc3ccc(N4CCOCC4)nc3)n2)s1.Cl` [GSK1723980]: the “%Inh” value in [1] was determined as 60%; in experiment [2], 72%; in [3], 22%; in experiment [4], 13%; in experiment [5], 93.5%; in experiment [6], 91%. Moreover, the “%Inh” value was 0% in experiment [7]; 0% in experiment [8]; 18% in [9]; 0% in experiment [10]; 3% in experiment [11]; 0% in experiment [12]. Further, the “%Inh” value in [13] is listed as 5%; in experiment [14], 4%; in [15] it was 15%; in [16], 9%; in [17], 19%; in [18], 99.7%. Also, the “%Inh” value is reported as 1% in experiment [19] and 91.8% in experiment [20].

For `CC(=O)Nc1cn2nc(Oc3cccc(NC(=O)c4cccc(C(F)(F)F)c4)c3)ccc2n1`, the “%Inh” value in experiment [1] is recorded as 0%; in [2], 33%; in [3], 0%; in experiment [4], 0%; in [5] it was 0%; in experiment [6], 99.4%. In addition, the “%Inh” value in [7] amounted to 24%; in experiment [8], 8%; in experiment [9], 21%; in [10], 0%; in experiment [11], 0%; in [12], 0%. Also, the “%Inh” value was determined as 0% in [13]; 0% in experiment [14]; 0% in experiment [15]; 0% in experiment [16]; 0% in [17]; 96.2% in experiment [18]. Besides, the “%Inh” value in [19] is given as 0%; in experiment [20], 99.9%.

`COc1cccc(-c2nc(-c3ccccc3)[nH]c2-c2ccncc2)c1` [SB-610250]: the “%Inh” value is reported as 93.1% in experiment [1]; 0% in experiment [2]; 8% in [3]; 0% in experiment [4]; 28% in experiment [5]; 0% in experiment [6]. For the same molecule, the “%Inh” value was 0% in experiment [7]; 43% in experiment [8]; 9% in experiment [9]; 0% in experiment [10]; 9% in [11]; 0% in [12]. Besides, the “%Inh” value amounted to 33% in [13]; 29% in experiment [14]; 10% in experiment [15]; 4% in experiment [16]; 0% in experiment [17]; 8% in experiment [18]. In addition, the “%Inh” value in experiment [19] and in experiment [20] was 100% throughout.

Take `CSc1ccc(NC2=C(c3ccc(Cl)cc3)C(=O)NC2=O)cc1` [SB-317658]: the “%Inh” value in [1] is listed as 0%; in experiment [2], 0%; in experiment [3] it was 19%; in [4], 0%; in experiment [5] it was 12%; in experiment [6], 0%. The “%Inh” value in experiment [7] is 22%; in experiment [8], 13%; in experiment [9] it was 5%; in experiment [10], 0%; in [11] it was 20%; in experiment [12] it was 24%. In addition, the “%Inh” value came to 4% in experiment [13]; 0% in experiment [14]; 0% in [15]; 2% in experiment [16]; 33% in experiment [17]; 0% in experiment [18]. Also, the “%Inh” value was found to be 0% in experiment [19] and 21% in experiment [20].

As to `COc1cc(Nc2nccc(N3CCC(NC(=O)Nc4ccc5c(c4)OCO5)C3)n2)cc(OC)c1OC` (stereo not shown) [GSK1379766], the “%Inh” value in [1] is 52%; in [2], 0%; in [3], 14%; in experiment [4], 14%; in [5] it was 86%; in experiment [6], 7%. The “%Inh” value in experiment [7] turned out to be 0%; in [8] it was 0%; in experiment [9], 0%; in experiment [10] it was 0%; in [11] it was 11%; in experiment [12], 11%. Further, the “%Inh” value came out at 46% in experiment [13]; 5% in experiment [14]; 0% in experiment [15]; 0% in experiment [16]; 6% in experiment [17]; 7% in experiment [18]. In addition, the “%Inh” value in experiment [19] came to 0%; in experiment [20], 45%.

`O=C(O)C(F)(F)F.O=c1[nH]ccc2nc(N[C@@H]3CCNC3)nc(Nc3cc(Cl)cc(Cl)c3)c12` [GSK2188764]: the “%Inh” value in experiment [1] was found to be 28%; in experiment [2] it was 0%; in experiment [3], 99.8%; in [4], 99.9%; in experiment [5], 97.4%; in experiment [6], 15%. The “%Inh” value was found to be 78% in experiment [7]; 94% in experiment [8]; 0% in experiment [9]; 0% in experiment [10]; 8% in [11]; 26% in experiment [12]. Also, the “%Inh” value in experiment [13] was determined as 30%; in experiment [14], 0%; in [15], 40%; in experiment [16] it was 0%; in experiment [17] it was 9%; in [18] it was 12%. For the same molecule, the results for the “%Inh” value in [19] and in experiment [20] were 82% and 99.7%, respectively.

For the molecule `Cc1cc(-c2c(-c3ccc(F)cc3)ncn2CCCN2CCOCC2)nc(N)n1` [SB-222517], the “%Inh” value stood at 16% in experiment [1]; 0% in experiment [2]; 20% in experiment [3]; 30% in [4]; 18% in experiment [5]; 5% in experiment [6]. Further, the “%Inh” value in experiment [7] was 29%; in [8] it was 0%; in experiment [9], 47%; in [10], 1%; in experiment [11] it was 0%; in [12], 0%. The “%Inh” value in [13] is listed as 0%; in experiment [14] it was 0%; in experiment [15], 0%; in experiment [16] it was 13%; in experiment [17], 16%; in experiment [18], 0%. Moreover, the “%Inh” value is recorded as 20% in experiment [19] and 11% in [20].
